Only some compounds are listed: those with a hit (about 7.2% of all), similar ones and a draw of the others.
HEK293 viab: reduces viability of HEK-293 SNCA reporter cells | Potency, µM (doses to about 57.1 µM), most hits filed as cytotoxic | HEK-293-SNCA-luc viability, GF-AFC fluorescence, 24 h | AID 1671193 | hit rate 0.12% among 150,000; also: nearly all actives have a fitted effect of over 30% in size
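Cytotoxicity counterscreen: after 24 h compound treatment of genome-edited SNCA-luciferase HEK-293 cells, live-cell protease substrate GF-AFC read by fluorescence after 30 min; activity scaled between DMSO (0%) and medium-only (-100%), curves Hill-fitted.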
Luciferase inh: blocks purified firefly luciferase enzyme activity; purified P. pyralis luciferase, luminescence, biochemical; hit rate 2.5% among 76,000; Potency, µM (highest dose often 115 µM), most hits filed as inhibitors; P08659; also: nearly all actives have a fitted effect of over 65% in size
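Luminescence read by CCD imaging after purified firefly luciferase (10nM final) was added to substrate buffer holding 10uM D-luciferin and 10uM ATP, pH 7.5, pre-dosed with compound.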
HEK cytotox: HEK 293 cell cytotoxicity; HEK 293 viability, ATP luminescence (CellTiter-Glo), 48-72 h; Potency, µM (titrated, usually from 115 µM), hits mostly inhibitors; hit rate 6.6% among 94,000; also: nearly all actives have a fitted effect of over 60% in size
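qHTS cytotoxicity; HEK 293, 250 cells/well; compound pinned; 48 or 72 hr, 37 degree Celsius, 5% CO2, 95% humidity; CellTiter-Glo, 10 min RT; luminescence (ATP).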
SNCA expr inhib: reduces expression of the alpha-synuclein gene | HEK-293 SNCA-luciferase knock-in, luminescence, 24 h | Potency, µM (highest dose often 57.2 µM), usual class: inhibitors | hit rate 0.17% among 140,000 | AID 1671194; also: nearly all actives have a fitted effect of over 45% in size
NPR1 antag: human Npr1 receptor antagonism. hit rate 1.6% among 76,000. AID 1347048. HEK293 hNpr1 GloSensor cGMP, ANP-stimulated luminescence. Potency, µM (top dose mostly 46.3 µM), actives largely listed as inhibitors. P16066; calls by dose curve; also: nearly all actives have a fitted effect of over 60% in size
Target sequence (P16066 whole entry, looked up): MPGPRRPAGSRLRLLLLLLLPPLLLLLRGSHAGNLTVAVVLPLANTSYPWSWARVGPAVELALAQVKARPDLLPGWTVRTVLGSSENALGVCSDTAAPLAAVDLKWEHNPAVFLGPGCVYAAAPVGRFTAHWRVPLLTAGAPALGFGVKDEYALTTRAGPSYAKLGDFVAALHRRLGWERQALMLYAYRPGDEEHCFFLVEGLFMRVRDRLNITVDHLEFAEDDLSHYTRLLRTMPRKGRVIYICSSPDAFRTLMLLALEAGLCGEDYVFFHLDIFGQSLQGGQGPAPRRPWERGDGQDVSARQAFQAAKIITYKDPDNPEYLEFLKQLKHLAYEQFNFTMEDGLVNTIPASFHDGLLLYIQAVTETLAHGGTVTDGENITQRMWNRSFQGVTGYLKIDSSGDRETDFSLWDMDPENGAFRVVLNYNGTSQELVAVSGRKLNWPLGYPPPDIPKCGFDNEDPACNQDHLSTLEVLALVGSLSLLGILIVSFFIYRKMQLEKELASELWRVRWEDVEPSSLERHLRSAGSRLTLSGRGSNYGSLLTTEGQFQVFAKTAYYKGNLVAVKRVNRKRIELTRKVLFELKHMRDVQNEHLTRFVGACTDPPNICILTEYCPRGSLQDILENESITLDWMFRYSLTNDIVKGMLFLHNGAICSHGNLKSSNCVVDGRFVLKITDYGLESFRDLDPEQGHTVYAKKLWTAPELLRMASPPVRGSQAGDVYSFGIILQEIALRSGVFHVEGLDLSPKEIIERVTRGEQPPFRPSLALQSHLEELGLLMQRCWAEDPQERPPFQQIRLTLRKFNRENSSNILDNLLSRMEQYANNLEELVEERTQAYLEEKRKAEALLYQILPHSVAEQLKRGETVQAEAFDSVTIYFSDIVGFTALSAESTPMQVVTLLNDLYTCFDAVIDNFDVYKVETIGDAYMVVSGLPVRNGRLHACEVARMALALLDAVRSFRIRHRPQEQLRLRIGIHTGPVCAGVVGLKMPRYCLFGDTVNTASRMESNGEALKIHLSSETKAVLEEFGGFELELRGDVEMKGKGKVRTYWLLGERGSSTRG
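HEK293 cells stably expressing human Npr1 and cGMP GloSensor pGS-40F, loaded 2 h with 2% GloSensor reagent, given compound 30 min at room temperature. Luminescence read before and 20 min after 0.1 nM hNppA.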
NIH3T3 tox: kills NIH 3T3 cells; hit rate 4.3% among 94,000; Potency, µM (series often up to 96.7 µM), actives largely listed as inhibitors; AID 1345082; NIH 3T3 viability, CellTiter-Glo ATP luminescence, 48-72 h; also: nearly all actives have a fitted effect of over 55% in size
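ATP-dependent luminescence (CellTiter-Glo) served as the viability signal for NIH 3T3 cells treated with compound for 48 or 72 hr at 37 °C.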
Of the large screens only hits and unclear results are named; the others gave an inactive call. Unless noted, calls follow the shape of the dose curve; as a rule, active = well fitted curve in the direction sought with a large enough effect; inconclusive = small, poorly fitted or top-dose-only effect, or another doubt; inactive = no such curve, though single readings can be large; an effect the other way counts as inactive or inconclusive.

Cc1cccc(OCCc2noc(C3CCCCN3C(=O)NC(C)C)n2)c1 (stereo unspecified)	HEK cytotox inconclusive, NIH3T3 tox inconclusive
COc1cccc(-c2cc(C(=O)N3CCC(Cn4cccn4)CC3)[nH]n2)c1	Luciferase inh 32µM, NIH3T3 tox inconclusive
COc1ccc2cc(C3CN(c4ncnc(C)c4C)CCO3)ccc2c1 (stereo unspecified)	Luciferase inh inconclusive, HEK cytotox inconclusive, NPR1 antag 2.5µM, NIH3T3 tox inconclusive
OC[C@@H]1CN(CC2CC2)C[C@H]1c1nc(-c2cccnc2)no1	Luciferase inh inconclusive
CN1CCC(C(=O)N2Cc3ccccc3CC3(CCCCN3CC3CCNCC3)C2)CC1 (stereo unspecified)	none (no result: Luciferase inh, NPR1 antag)
COc1ccc(CNC(=O)c2ccc(-c3ccc(N4CCSCC4)nc3)cc2)cc1OC	Luciferase inh inconclusive, HEK cytotox inconclusive, NPR1 antag 10µM, NIH3T3 tox inconclusive
NCCc1cccc(CN2CCCC(COc3ccccc3F)C2)c1 (stereo unspecified)	HEK cytotox inconclusive, NIH3T3 tox 35µM
Cc1nn(-c2ccccc2)c2c1C(C(C)C)N(C1CCN(C(=O)Cc3cccc(Cl)c3)CC1)C2=O (stereo unspecified)	none (no result: HEK293 viab, Luciferase inh, SNCA expr inhib, NPR1 antag)
O=C(COc1ccc(F)cc1)N1CCCN(c2cc(-c3ccc(Br)cc3)[nH]n2)CC1	HEK cytotox 45µM, NPR1 antag inconclusive, NIH3T3 tox inconclusive
O=c1cc(-c2ccncc2)oc2c(-c3ccccc3F)nccc12	HEK cytotox inconclusive, SNCA expr inhib inconclusive, NIH3T3 tox inconclusive
COc1ccc(-c2cc(C(=O)NC3CC3)c3c(C4CCCNC4)noc3n2)cc1 (stereo unspecified)	HEK cytotox 32µM, NIH3T3 tox 32µM (no result: Luciferase inh, NPR1 antag)
Cc1noc(CN(C)C(=O)C2C3C(=O)N(Cc4ccc(C)c(C)c4)C[C@@]34C=C[C@@H]2O4)n1 (stereo partly specified)	none
CCCCCCCCCCCCCC(=O)N[C@H](CO)[C@H](O)c1ccc([N+](=O)[O-])cc1	SNCA expr inhib 9.6µM (no result: Luciferase inh, HEK cytotox, NPR1 antag, NIH3T3 tox)
CCOc1ccccc1NC(=O)N1CCC(c2cc(-c3cccc(OC)c3)n[nH]2)CC1	HEK cytotox inconclusive, NIH3T3 tox 35µM
CN1c2cc(C(=O)NCc3cccs3)ccc2C(=O)N2CCCCC21 (stereo unspecified)	HEK293 viab inconclusive, Luciferase inh 25µM, HEK cytotox inconclusive
COc1ccc(Nc2ccnc(N3CCC(NC(=O)Cc4ccc(F)cc4)CC3)n2)cc1	HEK cytotox 39.8µM, NIH3T3 tox inconclusive (no result: Luciferase inh, NPR1 antag)
O=C(c1ccc2c(c1)OCO2)N1CCCN(CCn2nc3n(c2=O)CCCC3)CC1	none (no result: HEK293 viab, Luciferase inh, SNCA expr inhib, NPR1 antag)
CC(C)(CC(=O)O)CC(=O)N1C[C@@H]2C[C@H](C1)c1ccc(-c3cc4ccccc4s3)c(=O)n1C2	HEK293 viab inconclusive, Luciferase inh 22.4µM
O=C(NC[C@H]1Cn2c(-c3ccc4c(c3)OCO4)cnc2CO1)Nc1ccccc1	Luciferase inh inconclusive, HEK cytotox inconclusive, NIH3T3 tox inconclusive
Clc1cc(NCc2ccccc2Cl)n2nccc2n1	HEK cytotox inconclusive, NPR1 antag inconclusive, NIH3T3 tox 20µM
COc1ccc(C(=O)N2CCC3(CC2)OC(=O)N(Cc2cccnc2)C3(C)c2ccccc2)cn1 (stereo unspecified)	NIH3T3 tox 39.8µM
O=C(c1cc(COc2ccccc2F)[nH]n1)N1CCOCC1	Luciferase inh 32µM
COCCNC(=O)[C@H]1C[C@H](Oc2ccccc2)CN1Cc1ccc(OC(F)(F)F)cc1	HEK cytotox inconclusive, SNCA expr inhib inconclusive, NIH3T3 tox inconclusive
Cc1nnnn1CC(=O)Nc1nn(Cc2ccccc2)c2cccc(OC(C)C)c12	none
Cn1nc(CN2CCOCC2)c2c1CCN(S(=O)(=O)c1ccc3c(c1)CCC3)C2	none (no result: Luciferase inh, NPR1 antag)
CCC1Oc2ccc(NC(=O)c3ccc(Cl)cc3)cc2CN(Cc2ccc3c(c2)OCO3)C1=O (stereo unspecified)	HEK cytotox inconclusive, NIH3T3 tox inconclusive
CCn1cc(S(=O)(=O)N2C[C@@H](Oc3cccnc3)C[C@H]2C(=O)NC)cn1	none
CNC(=O)CCn1ncc2cc(OCc3ccccc3-c3cc(F)cc(OC)c3)ccc21	HEK cytotox 71µM, SNCA expr inhib inconclusive, NIH3T3 tox inconclusive
Fc1ccc(-c2ccc3ncc(Nc4ccnc(N5CCOCC5)c4)n3n2)cc1	HEK293 viab inconclusive, HEK cytotox 32µM, NPR1 antag inconclusive, NIH3T3 tox 8.9µM
CNC(=O)CCn1ncc2cc(OCc3ccccc3-c3cccnc3OC)ccc21	Luciferase inh inconclusive, HEK cytotox inconclusive, NIH3T3 tox inconclusive
O=C(NCc1ccc2c(c1)OCO2)C1CCCN1C(=O)c1cccc(-c2ccccn2)c1 (stereo unspecified)	none (no result: Luciferase inh, NPR1 antag)
O=C(NCCn1cccc1-c1nc(-c2ccc3c(c2)OCO3)no1)C1(c2ccccc2)CC1	HEK293 viab inconclusive, Luciferase inh 20µM, HEK cytotox 44.7µM, NIH3T3 tox inconclusive
O=C(NCc1ccc(F)cc1)c1noc(-c2ccc3c(c2)OCO3)n1	Luciferase inh inconclusive
O=C(NC1CCN(c2nccc(Nc3ccccc3F)n2)CC1)c1ccccc1Cl	HEK cytotox inconclusive, NIH3T3 tox inconclusive (no result: Luciferase inh, NPR1 antag)
COc1cccc(C(=O)Nc2ccc3ncnc(N4CCCCC4)c3c2)c1	HEK293 viab inconclusive, HEK cytotox inconclusive, NIH3T3 tox inconclusive
COc1cc(NC(=O)c2ccc3c(c2)N(C)C2CCCN2C3=O)cc(OC)c1OC (stereo unspecified)	none
CC1=C[C@@H](CN2CCC(C(N)=O)CC2)[C@H](C(C)C)C[C@H]1Cc1nnc(-c2ccncc2)o1	HEK cytotox inconclusive
COc1ccc2[nH]c(=O)c(CCC(=O)O)cc2c1	Luciferase inh inconclusive
COc1ccc(-c2cnc3[nH]cc(CC(N)=O)c3c2)cc1OC	HEK cytotox inconclusive, NIH3T3 tox 10µM
Fc1ccccc1-c1noc(-c2nc(C3CC3)no2)n1	Luciferase inh 4.47µM, HEK cytotox inconclusive, NPR1 antag inconclusive
O=c1cc(-c2ccncc2)oc2c(-c3cccc(CO)c3)nccc12	NIH3T3 tox 45µM
CC(C)CCN1C(=O)N(CCCc2ccncc2)C(=O)C12CCN(Cc1ccc(F)cc1)CC2	HEK cytotox inconclusive
COc1ccc(CC(=O)Nc2ccc(=O)n3c2[C@@H]2C[C@@H](CN(S(=O)(=O)c4ccc(OC)cc4)C2)C3)cc1	NIH3T3 tox inconclusive
COc1ccc(NC(=O)c2ccc3c(c2)N(C)C2CCCCCN2C3=O)cc1Cl (stereo unspecified)	HEK cytotox 45µM, NIH3T3 tox 40µM

Assay outcomes as filed in PubChem BioAssay.
